# ± gives the standard deviation of the averaged measurements.
# Experiments:
# Test in all cases: promoter activity interaction Z-score (Lux/OD deviation from empty-vector control); higher = stronger promoter induction by the compound
# [1] = tested on: E. coli BW25113 ompFp lux reporter; conditions: 146.1 µg/ml; genetic background: Δrob
# Summary of the method: (§1)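 E. coli BW25113, as wild type or one of three single-gene deletion strains, carried low-copy luxCDABE promoter reporters and grew in 40 µl LB Lennox in 384-well plates at 37°C, with OD600 and luminescence read every 30 min for 12 h. Each compound was run at four 1:2 dilutions in biological duplicates, integration spanned 0–8 h for wild type and 1–9 h for deletion strains, and wells under 10% of the median growth value were dropped. The score is the Z-transformed residual of growth-normalised luminescence fitted against a control.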
# [2] = tested on: E. coli BW25113 robp lux reporter
# Summary of the method: as §1
# [3] = tested on: E. coli BW25113 soxSp lux reporter
# Summary of the method: as §1
# [4] = tested on: E. coli BW25113 tolCp lux reporter
# Summary of the method: as §1
# [5] = 18.3 µg/ml, genetic background: wild type
# [6] = 18.3 µg/ml, genetic background: ΔmarA
# [7] = 18.3 µg/ml, genetic background: Δrob
# [8] = 18.3 µg/ml, genetic background: ΔsoxS
# [9] = 36.5 µg/ml, genetic background: wild type
# [10] = 36.5 µg/ml, genetic background: ΔmarA
# [11] = 36.5 µg/ml, genetic background: Δrob
# [12] = 36.5 µg/ml, genetic background: ΔsoxS
# [13] = 73.1 µg/ml, genetic background: wild type
# [14] = 73.1 µg/ml, genetic background: ΔmarA
# [15] = 73.1 µg/ml, genetic background: Δrob
# [16] = 73.1 µg/ml, genetic background: ΔsoxS
# [17] = 146.1 µg/ml, genetic background: wild type
# [18] = 146.1 µg/ml, genetic background: ΔmarA
# [19] = 146.1 µg/ml, genetic background: Δrob
structure (smiles),measurement,setting,value
O=C(O)CN(CCN(CC(=O)O)CC(=O)O)CC(=O)O,promoter activity interaction Z-score,[1],-1.04 ± 0.81
same,promoter activity interaction Z-score,[2]; [5],-0.212 ± 0.066
same,promoter activity interaction Z-score,[2]; [6],-1.05 ± 0.051
same,promoter activity interaction Z-score,[2]; [7],0.174 ± 0.67
same,promoter activity interaction Z-score,[2]; [8],0.244 ± 0.58
same,promoter activity interaction Z-score,[2]; [9],-0.656 ± 0.16
same,promoter activity interaction Z-score,[2]; [10],-0.174 ± 0.088
same,promoter activity interaction Z-score,[2]; [11],-0.454 ± 0.91
same,promoter activity interaction Z-score,[2]; [12],0.113 ± 1.1
same,promoter activity interaction Z-score,[2]; [13],-0.785 ± 0.22
same,promoter activity interaction Z-score,[2]; [14],-0.143 ± 0.47
same,promoter activity interaction Z-score,[2]; [15],-0.796 ± 0.055
same,promoter activity interaction Z-score,[2]; [16],-0.553 ± 0.47
same,promoter activity interaction Z-score,[2]; [17],-1.32 ± 0.071
same,promoter activity interaction Z-score,[2]; [18],-1.53 ± 0.59
same,promoter activity interaction Z-score,[3]; [5],-0.509 ± 0.063
same,promoter activity interaction Z-score,[3]; [6],-0.316 ± 0.052
same,promoter activity interaction Z-score,[3]; [7],-0.315 ± 0.048
same,promoter activity interaction Z-score,[3]; [8],-0.181 ± 0.14
same,promoter activity interaction Z-score,[3]; [9],-0.478 ± 0.23
same,promoter activity interaction Z-score,[3]; [10],-0.479 ± 0.017
same,promoter activity interaction Z-score,[3]; [11],-0.494 ± 0.011
same,promoter activity interaction Z-score,[3]; [12],-0.421 ± 0.15
same,promoter activity interaction Z-score,[3]; [13],-0.487 ± 0.045
same,promoter activity interaction Z-score,[3]; [14],-0.43 ± 0.35
same,promoter activity interaction Z-score,[3]; [15],-0.698 ± 0.13
same,promoter activity interaction Z-score,[3]; [16],-0.236 ± 0.11
same,promoter activity interaction Z-score,[3]; [17],1.26 ± 0.066
same,promoter activity interaction Z-score,[3]; [18],1.71 ± 1.1
same,promoter activity interaction Z-score,[3]; [19],1.4 ± 0.082
same,promoter activity interaction Z-score,[4]; [5],0.221 ± 0.32
same,promoter activity interaction Z-score,[4]; [6],-0.411 ± 0.67
same,promoter activity interaction Z-score,[4]; [7],-0.43 ± 0.067
same,promoter activity interaction Z-score,[4]; [8],0.426 ± 0.54
same,promoter activity interaction Z-score,[4]; [9],0.548 ± 0.048
same,promoter activity interaction Z-score,[4]; [10],-0.02 ± 1
same,promoter activity interaction Z-score,[4]; [11],-0.146 ± 0.27
same,promoter activity interaction Z-score,[4]; [12],-0.2 ± 0.11
same,promoter activity interaction Z-score,[4]; [13],-0.165 ± 0.86
same,promoter activity interaction Z-score,[4]; [14],-0.102 ± 0.4
same,promoter activity interaction Z-score,[4]; [15],-0.0689 ± 0.14
same,promoter activity interaction Z-score,[4]; [16],0.835 ± 0.86
same,promoter activity interaction Z-score,[4]; [17],1.75 ± 0.63
same,promoter activity interaction Z-score,[4]; [18],1.55 ± 0.38
same,promoter activity interaction Z-score,[4]; [19],1.79 ± 0.72

# — the supplement of paper PMC12282887
